Calls of active or inactive are those of the source. Rule for the calls: active = hit-call score of the fitted dose curve at least 0.9, where 1 is the maximum; inactive = score below 0.9.
test: ATG_TAL_CIS: Attagene CIS-FACTORIAL HepG2 Assay for human TAL Basal Promoter (AID 2282966); conditions: HepG2 Attagene cis-factorial TAL promoter reporter; actives raise or lower the signal;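 note: background control endpoint measuring basal TAL promoter reporter mRNA not a specific factor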
Summary of the method: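 HepG2 cells transiently transfected with multiplexed cis-promoter reporter units, dosed 24 h. Reporter mRNA quantified by RT-PCR, 6-FAM labelling, HpaI digestion and capillary electrophoresis; TAL basal promoter serves as background control, fitted bidirectionally versus DMSO.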

| SMILES | outcome | AC50 |
| --- | --- | --- |
| CNC(=C[N+](=O)[O-])NCCSCc1csc(CN(C)C)n1 | inactive | – |
| O=C1CCCCCCCCCCCCCC1 | inactive | – |
| CCCC(=O)OC/C=C(\C)CCC=C(C)C | inactive | – |
| CCCCCCC(O)CCCCCCCCCCC(=O)OC (stereo not drawn) | inactive | – |
| COC(=O)c1ccccc1 | inactive | – |
| O=C(O)/C=C/C(=O)O | inactive | – |
| O=S(=O)(O)c1cccc2ccccc12 | inactive | – |
| C/C=C(\C)C(=O)OCC/C=C\CC | inactive | – |
| CC/C=C\CC/C=C/C(OCC)OCC | inactive | – |
| C=CCOCC(CC)(CO)COCC=C | inactive | – |
| CN1CCCC1 | inactive | – |
| CCO[Si](CCCN)(OCC)OCC | inactive | – |
| CCCCCCC1CCC(=O)O1 (stereo not drawn) | inactive | – |
| O=[N+]([O-])c1ccccc1C(F)(F)F | inactive | – |
| CCC(=O)OCc1ccc(OC)cc1 | inactive | – |
| CCc1cc(C(N)=S)ccn1 | inactive | – |
| CCC(C)=NO | inactive | – |
| COc1cccc(OC)c1C(=O)O | inactive | – |
| C=C1CC[C@H]2C[C@@H]1C2(C)C | inactive | – |
| CCCCCC1CCCC(=O)O1 (stereo not drawn) | inactive | – |

| SMILES | outcome | AC50 |
| --- | --- | --- |
| COC(=O)[C@]1(C)CCC[C@@]2(C)[C@H]1CC=C1C=C(C(C)C)CC[C@@H]12 | – | 52.4 µM (active) |
| Cc1cc2nc3c(=O)[nH]c(=O)nc-3n(C[C@H](O)[C@H](O)[C@H](O)CO)c2cc1C | inactive | – |
| Cc1cc(-n2nc3ccc(Cl)cc3n2)c(O)c(C(C)(C)C)c1 | inactive | – |
| O=C(OCc1ccccc1)c1ccccc1 | inactive | – |
| CCCCCCC1CCCC(=O)O1 (stereo not drawn) | inactive | – |
| c1ccc(CNc2ncnc3nc[nH]c23)cc1 | inactive | – |
| NC(=O)c1ccc(N)cc1 | inactive | – |
| CC(=O)Nc1c(I)c(NC(C)=O)c(I)c(C(=O)O)c1I | inactive | – |
| CC(C)=CCOC(=O)c1ccccc1 | inactive | – |
| CC(C)(C)NC(=O)[C@@H]1CN(Cc2cccnc2)CCN1C[C@@H](O)C[C@@H](Cc1ccccc1)C(=O)N[C@H]1c2ccccc2C[C@H]1O | inactive | – |
| Oc1cccc2ccccc12 | inactive | – |
| C=CN1CCCCCC1=O | inactive | – |
| Oc1ccc(Oc2ccccc2)cc1 | inactive | – |
| CC(=O)CCc1ccccc1 | inactive | – |
| CNC[C@H](O)[C@@H](O)[C@H](O)[C@H](O)CO | inactive | – |
| CN(C)c1ccc(C(c2ccccc2)c2ccc(N(C)C)cc2)cc1 | inactive | – |
| c1ccc2c(c1)Oc1ccccc1S2 | inactive | – |
| CCCCCC[C@@H](O)C/C=C\CCCCCCCC(=O)O | inactive | – |
| CC[N+](CC)(CC(=O)Nc1c(C)cccc1C)Cc1ccccc1 (tested in a mixture with another compound) | inactive | – |

test: ATG_TGFb_CIS: Attagene CIS-FACTORIAL HepG2 Assay for human Transforming Growth Factor (TGF) (AID 2282967); conditions: HepG2 Attagene CIS TGFb reporter, mRNA transcription; actives raise or lower the signal
Summary of the method: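 Transient MRTU transfection of HepG2 (FuGene 6). Dose 24 h. TriZol RNA, oligo(dT) RT, PCR, 6-FAM primer extension, HpaI cut, CE. Bidirectional fit, DMSO = baseline.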

| SMILES | outcome | AC50 |
| --- | --- | --- |
| CNC(=C[N+](=O)[O-])NCCSCc1csc(CN(C)C)n1 | inactive | – |
| O=C1CCCCCCCCCCCCCC1 | inactive | – |
| CCCC(=O)OC/C=C(\C)CCC=C(C)C | inactive | – |
| CCCCCCC(O)CCCCCCCCCCC(=O)OC (stereo not drawn) | – | 100 µM (active) |
| COC(=O)c1ccccc1 | – | 0.5 µM (active) |
| O=C(O)/C=C/C(=O)O | inactive | – |
| O=S(=O)(O)c1cccc2ccccc12 | inactive | – |
| C/C=C(\C)C(=O)OCC/C=C\CC | inactive | – |
| CC/C=C\CC/C=C/C(OCC)OCC | inactive | – |
| C=CCOCC(CC)(CO)COCC=C | inactive | – |
| CN1CCCC1 | inactive | – |
| CCO[Si](CCCN)(OCC)OCC | inactive | – |
| CCCCCCC1CCC(=O)O1 (stereo not drawn) | inactive | – |
| O=[N+]([O-])c1ccccc1C(F)(F)F | inactive | – |
| CCC(=O)OCc1ccc(OC)cc1 | inactive | – |
| CCc1cc(C(N)=S)ccn1 | inactive | – |
| CCC(C)=NO | inactive | – |
| COc1cccc(OC)c1C(=O)O | inactive | – |
| C=C1CC[C@H]2C[C@@H]1C2(C)C | inactive | – |
| CCCCCC1CCCC(=O)O1 (stereo not drawn) | inactive | – |

| SMILES | outcome | AC50 |
| --- | --- | --- |
| COC(=O)[C@]1(C)CCC[C@@]2(C)[C@H]1CC=C1C=C(C(C)C)CC[C@@H]12 | inactive | – |
| Cc1cc2nc3c(=O)[nH]c(=O)nc-3n(C[C@H](O)[C@H](O)[C@H](O)CO)c2cc1C | inactive | – |
| Cc1cc(-n2nc3ccc(Cl)cc3n2)c(O)c(C(C)(C)C)c1 | inactive | – |
| O=C(OCc1ccccc1)c1ccccc1 | inactive | – |
| CCCCCCC1CCCC(=O)O1 (stereo not drawn) | inactive | – |
| c1ccc(CNc2ncnc3nc[nH]c23)cc1 | inactive | – |
| NC(=O)c1ccc(N)cc1 | inactive | – |
| CC(=O)Nc1c(I)c(NC(C)=O)c(I)c(C(=O)O)c1I | inactive | – |
| CC(C)=CCOC(=O)c1ccccc1 | inactive | – |
| CC(C)(C)NC(=O)[C@@H]1CN(Cc2cccnc2)CCN1C[C@@H](O)C[C@@H](Cc1ccccc1)C(=O)N[C@H]1c2ccccc2C[C@H]1O | inactive | – |
| Oc1cccc2ccccc12 | inactive | – |
| C=CN1CCCCCC1=O | inactive | – |
| Oc1ccc(Oc2ccccc2)cc1 | inactive | – |
| CC(=O)CCc1ccccc1 | inactive | – |
| CNC[C@H](O)[C@@H](O)[C@H](O)[C@H](O)CO | inactive | – |
| CN(C)c1ccc(C(c2ccccc2)c2ccc(N(C)C)cc2)cc1 | inactive | – |
| c1ccc2c(c1)Oc1ccccc1S2 | inactive | – |
| CCCCCC[C@@H](O)C/C=C\CCCCCCCC(=O)O | – | 115 µM (active) |
| CC[N+](CC)(CC(=O)Nc1c(C)cccc1C)Cc1ccccc1 (tested in a mixture with another compound) | inactive | – |
